According to ChEMBL document CHEMBL3988442, “University of Dundee, Small-Polar-MMV Screening Library” (2021):
The campaign covered roughly 38,000 compounds. About 1,200 (3.2%) showed an effect of 50% or more. The median lay at about -58%. The list comes from a sample in which strong results are over-represented; it also holds similar structures and randomly drawn compounds.

system: Plasmodium falciparum; assay: Calibr Malaria Delayed Death Assay SOP; assay type: functional, organism-based; parameters: scale not given: in the data most compounds retested in dose-response had high values; details: concentration 4.99e-06 (unit not given; other assays of the set use mol/L)

Row | SMILES | Percent Effect
1 | Cc1ccc(N2CCC3(CCN(Cc4nccs4)CC3)CC2)nn1 | -7.428%
2 | COc1cc(CNC(C)c2cccc(Cl)c2)cc(OC)c1OC (stereo not drawn) | 62.46%
3 | CCN1CC2(CC1=O)CN(C(C)=O)CCN(C(=O)NC)C2 (stereo not drawn) | -42.52%
4 | CCc1cnc(C)nc1NCCN1CCC(O)CC1 | -33.54%
5 | Cc1cc(CN2CCC(CNS(=O)(=O)c3ccc(C)s3)CC2)c(C)o1 | 87.35%
6 | CC(C)N(C)Cc1cnc2n1CCN(Cc1cccc(C#N)c1)C2 | 10.5%
7 | O=C(C1=CCCC1)N1C[C@@H]2COC[C@]2(COCC2CC2)C1 | -77.68%
8 | Cn1cc(CN2CCS(=O)(=O)C(C)(C)C2)cn1 | -18.08%
9 | O=C(O)C(F)(F)F.O=C(O)C(F)(F)F.c1cncc(OC[C@]23COC[C@H]2CN(C2CCOCC2)C3)c1 | -14.64%
10 | Clc1ccccc1C1(c2ccnc(C3CCCC3)n2)CCNCC1 | 82.68%
11 | O=C(CCc1nc2ccccc2[nH]1)Nc1ccc2c(c1)OCC(=O)N2 | -185.4%
12 | c1ccc2c(c1)nnn2CCCNC1CCOC2(CCOCC2)C1 (stereo not drawn) | -5.834%
13 | C1=C(CNC2CCc3ncnn3C2)COc2ccccc21 (stereo not drawn) | -78.33%
14 | Fc1ccc(CN2C[C@@H]3OCCN(CCN4CCCC4)[C@@H]3C2)cc1.O=C(O)C(F)(F)F.O=C(O)C(F)(F)F.O=C(O)C(F)(F)F | -79.23%
15 | CSCc1ccc(C(=O)N2CCN(CC(C)O)CC2)cc1 (stereo not drawn) | -108.1%
16 | FC(F)Oc1ccccc1CN1CCCC(c2nccn2CC2CC2)C1 (stereo not drawn) | 86.3%
17 | Cc1cc(-n2cccn2)ccc1CN1CCC(O)(CN2CCCCC2)C1 (stereo not drawn) | 60.7%
18 | Cc1ccc(-n2cc(CN3CCOCC(CN(C)C)C3)cn2)cc1C (stereo not drawn) | 38.47%
19 | Fc1cccnc1N1CCC(NCc2cccc3cn[nH]c23)C1 (stereo not drawn) | -62.75%
20 | CCc1nc(CCNC(=O)Nc2cccc(C(=O)NC)c2C)cs1 | -100.3%
21 | Cn1nccc1C(=O)N1CCCC2(CCN(c3ccsc3)C2=O)C1 (stereo not drawn) | -40.86%
22 | N[C@H]1CC[C@@H](Nc2nccc(CCC(F)(F)F)n2)CC1 | 50.03%
23 | COc1ccc(Cn2cc(C(=O)N(C)Cc3ccon3)nn2)cc1 | -118.5%
24 | CN(C)CCO[C@H]1CN(C(=O)c2ccc(C#N)cc2)[C@@H]2COC[C@H]12 | -51.41%
25 | O=C(Cn1ccc2ccccc21)NC[C@@H]1CCCN2CCCC[C@H]12 | -17.29%

Row | SMILES | Percent Effect
26 | COc1ccc(C(C)NCc2scnc2C)cc1Cn1cccn1 (stereo not drawn) | -18.73%
27 | Cc1ccc(C(=O)N2CCOCC3(CCN(C4CCOCC4)C3)C2)o1.O=C(O)C(F)(F)F (stereo not drawn) | -106.4%
28 | COc1ccccc1C(=O)NC(c1ccccn1)[C@H]1CC[C@H](CN)CC1 (stereo partly drawn) | -2.636%
29 | Cc1ccccc1CS(=O)(=O)CC(=O)N(C)Cc1cccc(F)c1 | -13.79%
30 | CCN1CCCN(S(=O)(=O)c2cnc3onc(C)c3c2)CC1 | -44.36%
31 | N#Cc1cccc(CN2C(=O)C3(CCNCC3)Nc3ccccc32)c1 | 66.93%
32 | CCN(CC)C(CNS(=O)(=O)NCc1ccccc1)c1ccco1 (stereo not drawn) | 65.52%
33 | COC(=O)CNCC1(O)CCCN(Cc2cccc(F)c2F)C1=O (stereo not drawn) | -57.14%
34 | COCc1cc(O)nc(C2CCCN(Cc3cccc(OC)c3)C2)n1 (stereo not drawn) | -102.5%
35 | CC(C)(C)OC(=O)N1CCN(S(=O)(=O)CCCC#N)C2(CCCCC2)C1 | -7.011%
36 | O=C(O)C(F)(F)F.c1ccc(NC[C@@H]2CCC[C@@H]3CN(Cc4cccnc4)C[C@@H]32)nc1 | 75.01%
37 | O=S(=O)(NCCN1CCCCC1Cn1cncn1)c1ccccc1 (stereo not drawn) | -173.3%
38 | O=C(O)C(F)(F)F.O=C([C@@H]1C[C@@H]2CCN(C3CCOCC3)C[C@H]2O1)N1CCOCC1 | -14.29%
39 | CCC[C@@H]1CN(C(=O)c2ccccc2C(C)=O)C[C@H]1N(C)C | -122.5%
40 | O=C(NC1CCc2cc(Cl)ccc21)C1CCN(C(=O)C2CC2)CC1 (stereo not drawn) | -26.17%
41 | COc1ccc(-c2cc(CNc3ncnc4c3CCNCC4)no2)cc1 | 13.56%
42 | O=C(O)C(F)(F)F.O=C(O)C(F)(F)F.O=C(O)C(F)(F)F.O=C(O)C(F)(F)F.c1ccc(CN2CCC3(CC2)CCN(Cc2cccnc2)C3)nc1 | 17.02%
43 | O=C(Cn1cc(C2CC2)nn1)N(Cc1ccco1)Cc1cccs1 | -76.11%
44 | Cc1occc1CNc1ncccc1S(N)(=O)=O | -160.3%
45 | CCN1CCC(Cn2ccc3c(OC)c(OC)ccc3c2=O)C1 (stereo not drawn) | 20.65%
46 | Cc1csc(NC(=O)[C@@H]2C[C@H]3[C@H](CCN3S(C)(=O)=O)O2)n1 | -110.3%
47 | CSCc1cc(C(=O)NC2(C#N)CC2)ccc1F | -114.4%
48 | Cc1ccc(OC2(C(=O)N(C)Cc3ccoc3)CCNCC2)cc1 | 63.87%
49 | CCn1ncnc1CN1CCC(CNC(=O)c2ccccc2C#N)C1 (stereo not drawn) | -133.7%
50 | CC(C)[C@H](N)c1nnc(SCC(=O)Nc2ccc(Br)cc2)o1.Cl | -137.1%

Row | SMILES | Percent Effect
51 | O=C(CNCC1(O)CCCN(Cc2cccc(F)c2F)C1=O)NC1CC1 (stereo not drawn) | -101.8%
52 | CN1CCC(CNC(=O)c2cccc(CN3CCCCCC3)c2)C1 (stereo not drawn) | -131.1%
53 | CCOCc1nc2c(c(NC(CC)c3cccnc3)n1)CCNCC2 (stereo not drawn) | -63.2%
54 | Cc1ncc(CN2CCC(c3ccnn3C)CC2)n1-c1ccccc1 | 30.79%
55 | CN(Cc1ccccc1)CC1CC2(CO1)CN(c1nncs1)C2 (stereo not drawn) | -3.819%
56 | COc1ccc(CN2CCC(O)(CN3CCCCC3)C2)c(C)c1 (stereo not drawn) | 66.37%
57 | O=C(C1CCOC1)N1CCC2(CCN(Cc3nccs3)C2)CC1 (stereo not drawn) | -29.96%
58 | COc1ccc(OC)c(CN2CCC(c3cc(O)nc(C)n3)C2)c1 (stereo not drawn) | -6.514%
59 | Cc1ccc(CN2CCN(CC(=O)Nc3ccc4nsnc4c3)CC2)o1 | -102.5%
60 | COCCN(Cc1cccs1)C(=O)C1CCCN(C(N)=O)C1 (stereo not drawn) | -166.3%
61 | Cc1cc(N2CCCC3(CN(C)C(=O)O3)C2)c2cc3c(cc2n1)OCO3 (stereo not drawn) | -65%
62 | CN(C)S(=O)(=O)N1C[C@@H]2COC[C@]2(COc2ccccn2)C1.O=C(O)C(F)(F)F | -16.81%
63 | CN(C(=O)c1cccnc1)C1CCCN(CCc2ccccc2)C1 (stereo not drawn) | -66.95%
64 | CCS(=O)(=O)CCNC(=O)NC(C)c1cc(C)sc1C (stereo not drawn) | -122.2%
65 | CCC[C@H]1CN(S(=O)(=O)c2ccccc2)C[C@@H]1N | 16.03%
66 | COc1cccc(S(=O)(=O)N2C[C@@H](N(C)C)[C@H](C(C)C)C2)c1 | 72.07%
67 | Cc1nn(C2CCS(=O)(=O)C2)c(O)c1Cc1ccccc1Cl (stereo not drawn) | -17.18%
68 | CC(C)N1CCO[C@@H]2CN(S(=O)(=O)c3cccs3)CC[C@@H]2C1.O=C(O)C(F)(F)F | 50.24%
69 | Cc1nnc(NCC2(c3ccccc3)CCC2)c(C#N)c1C | -38.66%
70 | C1CC(CO[C@@H]2CC[C@H]3[C@H]2OCCN3CC2CCOCC2)CCO1.O=C(O)C(F)(F)F | -39.09%
71 | O=C(CC1CCc2ccccc21)N1CCC(O)(Cn2ccnc2)CC1 (stereo not drawn) | -24.52%
72 | CC(NC(=O)N1CCN(c2cccs2)CC1)c1ccncc1 (stereo not drawn) | -36.24%
73 | CCN(CC1CN(Cc2nc(C3CC3)no2)CCO1)c1cccnn1 (stereo not drawn) | 72.53%
74 | CC(C)N1Cc2c(C(=O)N3CCN(C)CC3)nn(C)c2C1 | -111.4%
75 | Cc1cccc(CN2CCCC3(CCN(CC4CCCO4)CC3)C2)n1.O=C(O)C(F)(F)F.O=C(O)C(F)(F)F (stereo not drawn) | 42.53%

Row | SMILES | Percent Effect
76 | CN1CCCc2cc(CNC(=O)c3ccncc3)ccc21 | -23.61%
77 | CN(Cc1cnn(C)c1)C(=O)C1CCCN1Cc1ccccn1 (stereo not drawn) | -66.14%
78 | COc1cccc(CN2CCCCC2CN2CCOCC2)c1F (stereo not drawn) | 2.016%
79 | Cc1ccc(CN(C)Cc2ncc(C(C)(C)C)o2)o1 | -58.81%
80 | Cc1cc(F)ccc1N1CCC(N2C[C@@H](C)[C@@](C)(O)C2)CC1 | 37.17%
81 | Clc1snnc1CN1CCCC1Cn1cncn1 (stereo not drawn) | -22.89%
82 | Cc1cccc(CS(=O)(=O)NCC(O)Cc2ccccc2)c1 (stereo not drawn) | -12.6%
83 | Cc1ccc(N2CCO[C@H]3CN(Cc4cccs4)C[C@H]32)nn1.O=C(O)C(F)(F)F.O=C(O)C(F)(F)F | -16.91%
84 | CC(C)[C@@H]1CN(C(=O)CN(C)Cc2ccccc2)C[C@H]1C(=O)O | -22.97%
85 | COc1c(CNC2CCCc3ccccc32)c(C(C)C)nn1C (stereo not drawn) | 63.84%
86 | Cn1nc(-c2ccccc2)c(Cl)c1C(=O)O | 13.43%
87 | CN(Cc1cc2cc(F)ccc2[nH]1)c1cc(C2CCCNC2)ncn1 (stereo not drawn) | 83.71%
88 | Cc1nnc(C(C)NCC2(c3ccc(Cl)cc3)CCCC2)o1 (stereo not drawn) | -5.972%
89 | c1ccc(CNc2ncc(CN3CCCN4CCC[C@H]4C3)cn2)cc1 | -75.33%
90 | O=C1N(Cc2ccc(F)c(F)c2)CCCC1(O)CNCc1ncc[nH]1 (stereo not drawn) | -127.8%
91 | CN1CCN(C[C@H]2CC[C@@H](Cc3ccc4c(c3)OCO4)O2)CC1 | -29.46%
92 | O=C(NCCc1cc(F)ccc1F)NC(CO)c1ccccc1 (stereo not drawn) | -122.1%
93 | C[C@@H]1CN(C(=O)c2cccc(F)c2)C[C@]12CCN(c1ccsc1)C2=O | -98.41%
94 | CCCC(NC(=O)c1ccc(C)cc1C)c1nnn[nH]1 (stereo not drawn) | -70.8%
95 | CC(C#N)CN(C)C(=O)CCNC(=O)OCC(F)(F)F (stereo not drawn) | -88.17%
96 | CC(C)[C@H](NC(=O)NC1CCS(=O)(=O)C1)C(=O)NCc1ccccc1 (stereo partly drawn) | -124.5%
97 | O=C(O)C(F)(F)F.O=C(O)C(F)(F)F.c1cnc(NC[C@H]2OC[C@@H]3CCN(Cc4ccsc4)C[C@@H]32)nc1 | -30.65%
98 | O=C(NC1CCCN(CCCc2ccccc2)C1)c1ccc(Cl)s1 (stereo not drawn) | 59.33%
